Drawing on PubChem BioAssay (NCATS), this text covers outcome and Potency for 38 molecules.

Each structure is given as a SMILES string. Calls of active or inactive are those of the source. Where a call stands in place of a potency, no number is given. The call rests on the fitted dose curve; in most records, active means well fitted inhibition curve with a large enough effect; inconclusive means small, poorly fitted or top-dose-only effect; inactive means flat fitted curve, though single readings scatter. *1 amine or outer side, *2 acyl side, *3 side chain or, on linkers, in order; H or OH if unused. Where a SMILES comes first, the peptide text is derived from it. Bridges are numbered along the chain shown (N, C = ends). X6 = O=C(CCC[*:2])[*:1]
Potency means the concentration at half of the fitted maximal effect.

The assay concerns the target Luciferin 4-monooxygenase (Photinus pyralis) (UniProt P08659). As to the kind of experiment: Primary firefly luciferase (FLuc) qHTS assay for identification of artifact compounds. (AID 1845220). Further: nearly all actives have a fitted effect of over 60% in size. The following applies: purified firefly luciferase, luminescence, 5 min; series mostly up to 54.1 µM. Summed up: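 D-luciferin and ATP (10 uM each, final) in Tris acetate buffer pH 7.6 were incubated with compounds for 15 min at room temperature. The reaction was started with 10 nM Photinus pyralis luciferase and luminescence read after 5 min. Percent inhibition was fitted to a 4-parameter Hill equation.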
In general terms: In qHTS, concentration-response curves come from the screen itself.
Turning to `C[C@@H]1O[C@@H](O[C@H]2[C@H](O[C@H]3CC[C@@]4(C)C(CC[C@]5(C)C4CC=C4C6CC(C)(C)CC[C@]6(C(=O)O[C@@H]6O[C@H](CO[C@@H]7O[C@H](CO)[C@@H](O[C@@H]8O[C@@H](C)[C@H](O)[C@@H](O)[C@H]8O)[C@H](O)[C@H]7O)[C@@H](O)[C@H](O)[C@H]6O)CC[C@]45C)[C@]3(C)CO)OC[C@H](O)[C@@H]2O)[C@H](O)[C@H](O)[C@H]1O` (stereo partly drawn), the outcome was “inactive [at 11.6 µM]”.

Regarding `C[C@@H]1O[C@@H](O[C@H]2[C@H](O[C@H]3CC[C@@]4(C)C(CC[C@]5(C)C4CC=C4[C@@H]6CC(C)(C)CC[C@]6(C(=O)O)CC[C@]45C)[C@]3(C)CO)OC[C@H](O)[C@@H]2O)[C@H](O)[C@H](O[C@@H]2OC[C@@H](O)[C@H](O)[C@H]2O)[C@H]1O` (stereo partly drawn), the outcome was “inactive [at 11.6 µM]”. In the case of `CCOC(=O)[C@H](CCc1ccccc1)CC1(C(=O)N[C@H]2CCc3ccccc3N(CC(=O)O)C2=O)CCCC1`, the Potency result was “inactive”.

Consider `CC(=O)O[C@@H]1[C@H]2[C@@H](OC(=O)c3ccccc3)[C@@H](C)C[C@]2(O)[C@H](OC(C)=O)[C@@]2(C)[C@@H]3CC(C)(C)C(=O)[C@]3(OC(C)=O)C[C@@]12C`, for which the Potency entry is “inactive”. On the same count and under the same terms, as for `C/C=C/C=C/C(CC(=O)O)Nc1ccc(C=O)cc1` (stereo not drawn), the figure is 23.9 µM (active); as for `C/C=C1/[C@H](O[C@@H]2O[C@H](CO)[C@@H](O)[C@H](O)[C@H]2O)OC=C(C(=O)OC)[C@H]1CC(=O)O[C@@H]1O[C@H](CO)[C@@H](O)[C@H](O)[C@H]1O`, “inactive”. The same measure, in the same setting: with `CC(C)(O)C1CCC2(C)C3C(O)C4C(C13)C42CO` (stereo not drawn) the entry was “inactive”; with `COC(=O)C1=CO[C@@H](O[C@@H]2O[C@H](CO[C@@H]3O[C@H](COC(=O)/C=C/c4ccc(O)cc4)[C@@H](O)[C@H](O)[C@H]3O)[C@@H](O)[C@H](O)[C@H]2O)[C@@H]2C(CO)=CC[C@H]12`, “inactive”.

In the case of `C/C=C/C1=CC2=C(CO1)C(=O)[C@](C)(O)[C@H](OC(=O)c1c(O)cc(OC)c(O)c1C)C2`, the Potency result was “inactive”. On to `Cc1cc(O)c(C(C)C)cc1O[C@@H]1O[C@H](CO)[C@@H](O)[C@H](O)[C@H]1O`, for which the Potency entry was “inactive”.

Take `CC(C)NC[C@H](O)COc1ccc(CCOCC2CC2)cc1`: the Potency entry is “inactive”. With `CC1(C)CC[C@]2(C(=O)O)CC[C@]3(C)C(=CCC4[C@@]5(C)CC[C@H](O[C@@H]6O[C@H](C(=O)O)[C@@H](O)[C@H](O)[C@H]6O)C(C)(CO)C5CC[C@]43C)C2C1` (stereo partly drawn), the Potency entry is “inactive”. Consider `C=C1CCC2C(C)(C(=O)O)CC(O)CC2(C)C1CC/C(C)=C/C(=O)O` (stereo not drawn), for which the Potency result is “inactive”. The same measure, in the same setting: as for `CC12CCC3C(C)(C)C(O)CCC3(C)C1Cc1c(oc(C(=O)O)cc1=O)O2` (stereo not drawn), the entry is “inactive”; as for `OC[C@H]1O[C@@H](Oc2ccc3c(c2)OC[C@H]2c4cc5c(cc4O[C@@H]32)OCO5)[C@H](O)[C@@H](O)[C@@H]1O`, “inactive”.

For the molecule `C=C[C@H]1[C@H](O[C@@H]2O[C@H](CO[C@@H]3OC[C@](O)(CO)[C@H]3O)[C@@H](O)[C@H](O)[C@H]2O)OC=C2C(=O)OCC[C@H]21`, the Potency result is “inactive”.

For the molecule `CC(=O)OC[C@]1(O)[C@H]2[C@H](OC(=O)CC(C)C)OC=C(CO[C@@H]3O[C@H](CO)[C@@H](O)[C@H](O)[C@H]3O)[C@H]2C[C@@H]1O`, the Potency result was “inactive”.

For the molecule `Clc1ccc2c(c1)C1=NCCN1c1c(-c3noc(C4CC4)n3)ncn1-2`, the Potency result is “inactive”. On the same count and under the same terms, with `O=C(/C=C/c1ccc(O)c(O)c1)OCc1ccccc1O[C@@H]1O[C@H](CO)[C@@H](O)[C@H](O)[C@H]1O` the entry was “inactive”; with `COCCCNCC1COc2ccccc2O1` (stereo not drawn), “inactive”; with `OCc1ccccc1O[C@@H]1O[C@H](CO)[C@@H](O)[C@H](O)[C@H]1O`, “inactive”.

Turning to `CC(=O)C1CCC2(C)C3=C(CCC12C)C1(C)CCC(=O)C(C)(C)C1CC3` (stereo not drawn), the Potency result was “inactive”. Regarding `CC1=CC(=O)C2C(C)(C)CC(O)CC2(C)C1CO` (stereo not drawn), the Potency entry was “inactive”. For the molecule `CC[C@H](C)[C@@H]1NC(=O)[C@H](Cc2ccc(OC)cc2)NC(=O)CCCSC[C@@H](C(=O)N2CCC[C@H]2C(=O)N[C@@H](CC(C)C)C(=O)NCC(N)=O)NC(=O)[C@H](CC(N)=O)NC(=O)[C@H](CCC(N)=O)NC1=O` (Y(Me)IQNCPLG-NH2; linker N-5 via X6), the Potency result was “inactive”. `CN1C(=O)c2ccccc2NC(=O)[C@]12O[C@@H]2c1cccc(O)c1`: the Potency entry was “inactive”. The same measure, in the same setting: with `CCCC1=CC2=C(CO1)C(=O)C(C)(OC(=O)c1c(C)cc(OC)cc1O)C(O)C2` (stereo not drawn) the entry was “inactive”; with `CC1(C)C(=O)C(C)(C)c2cc(C(=O)Nc3ccc(C(=O)O)cc3)ccc21`, “inactive”; with `N#Cc1ccc2[nH]c(O)c(-c3ccc(CN4CCOCC4)cn3)c2c1`, “inactive”.

As for `COC(=O)CC[C@@H](C)[C@H]1CC[C@H]2[C@@H]3CC(=O)[C@H]4C[C@H](OC(C)=O)CC[C@]4(C)[C@H]3CC[C@]12C`, the Potency result is “inactive”. The same measure, in the same setting: as for `O=C(O)c1cc(O[C@@H]2O[C@H](CO[C@@H]3OC[C@@H](O)[C@H](O)[C@H]3O)[C@@H](O)[C@H](O)[C@H]2O)c2ccccc2c1O`, the entry is “inactive”; as for `C=CCc1ccc(O[C@@H]2O[C@H](CO[C@@H]3O[C@H](CO)[C@@H](O)[C@H](O)[C@H]3O)[C@@H](O)[C@H](O)[C@H]2O)c(O)c1`, “inactive”; as for `C(#Cc1cccc(CN2CCOCC2)c1)CCN1CCCCC1`, “inactive”.

With `C[C@H]1C[C@H]2[C@@H]3CCC4=CC(=O)C=C[C@]4(C)[C@@]3(F)[C@@H](O)C[C@]2(C)[C@@]1(O)C(=O)COP(=O)(O)O`, the Potency entry was “inactive”. As for `C=CC(C)(O)CC/C=C(\C)C(=O)OCC1OC(OC2CCC3(C)C(CCC4(C)C3CC=C3C5CC(C)(C)C(O)CC5(C(=O)O)CCC34C)C2(C)C)C(O)C(OC2OC(CO)C(O)C(OC3OC(CO)C(O)C(OC4OC(COC5OC(CO)C(O)C(O)C5O)C(O)C(O)C4O)C3O)C2O)C1O` (stereo not drawn), the outcome is “inactive [at 11.6 µM]”. Regarding `CCC[C@@H]1C[C@@H](C(=O)N[C@@H]([C@H]2O[C@H](SC)[C@H](OP(=O)(O)O)[C@@H](O)[C@H]2O)[C@H](C)Cl)N(C)C1`, the Potency entry was “inactive”. Take `COC(=O)CC1(O)C(=O)Nc2ccccc21` (stereo not drawn): the Potency result was “inactive”. Turning to `CC12CC34C=CC(=O)C(C)(CCC(=O)O)C3C(CC1C4)O2` (stereo not drawn), the Potency result is “inactive”. Still for that read-out and setting: with `CC(=C/C(=O)O)/C=C/[C@]1(O)[C@@]2(C)CO[C@]1(C)C[C@H](O[C@@H]1O[C@H](CO)[C@@H](O)[C@H](O)[C@H]1O)C2` the entry was “inactive”.
